Screening results: PubChem, several laboratories
Mtb bLac sens: beta-lactam sensitization of Mtb H37Rv | M. tuberculosis H37Rv growth with meropenem, percent inhibition | inhibition, % at 25 µM | 330,000 compounds, 0.27% hits; call rule not given here;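 note: growth measured after seven days incubation then overnight dye step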
UGM FP inh: inhibitors of M. tuberculosis UDP-galactopyranose mutase. P9WIQ1. 320,000 compounds, 0.06% hits. AID 504406. inhibition, % at 10 µM. purified UGM, fluorescence polarization probe displacement; in the data active = inhibition above about 10%, passing the limit was not always enough
Target sequence (P9WIQ1 whole entry, looked up): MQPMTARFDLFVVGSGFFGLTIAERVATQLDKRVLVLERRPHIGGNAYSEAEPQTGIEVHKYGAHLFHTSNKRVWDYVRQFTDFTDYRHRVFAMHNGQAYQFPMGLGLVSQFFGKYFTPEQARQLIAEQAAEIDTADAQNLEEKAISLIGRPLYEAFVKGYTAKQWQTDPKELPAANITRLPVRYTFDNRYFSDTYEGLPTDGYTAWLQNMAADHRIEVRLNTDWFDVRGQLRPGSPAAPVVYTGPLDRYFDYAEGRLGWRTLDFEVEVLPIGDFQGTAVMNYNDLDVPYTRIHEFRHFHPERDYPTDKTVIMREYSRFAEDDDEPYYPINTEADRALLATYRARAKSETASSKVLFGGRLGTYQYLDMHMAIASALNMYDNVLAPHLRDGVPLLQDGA
RecA splice inh: Mtb RecA intein splicing inhibition | P9WHJ3 | inhibition, % (test concentration not listed) | cell-free RecA intein splicing, fluorescence | 290,000 compounds, 0.75% hits; in the data active = inhibition above about 30%
Rv3671c inh: inhibitors of M. tuberculosis serine protease Rv3671c; P9WHR9; inhibition, % at 5.96 µM; AID 2606; 320,000 compounds, 0.048% hits; in the data active = inhibition above about 38%;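 note: extracellular domain of Rv3671c used as enzyme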
GDH-TPI inh: GDH-TPI coupled enzyme inhibition counter-screen; GDH-TPI coupled enzyme counterscreen, NADH absorbance; inhibition, % at 4.8 µM; 360,000 compounds, 1.2% hits; in the data active = inhibition above about 30%
FBA Mtb inh: inhibits M. tuberculosis FBA enzyme; P9WQA3; 360,000 compounds, 2.3% hits; inhibition, % at 1 µM; purified M. tuberculosis FBA, fluorescence read-out; in the data active = inhibition above about 27%
Of the large screens only hits and unclear results are named; the others gave an inactive call. In the library only some 4% were active in any assay of this set; here they are far more common.

CN(C)CCCNc1oc(-c2cccc(Cl)c2)nc1C#N	FBA Mtb inh 173.7
Cc1c(OC(C)C(=O)NCCN2CCOCC2)ccc2c3c(c(=O)oc12)CCC3 (stereo not given)	none
Cc1cccn2c(=O)c3cc(C(=O)NCC4CCCO4)c(=N)n(Cc4cccnc4)c3nc12 (stereo not given)	FBA Mtb inh active (no result: RecA splice inh)
Nn1cnc2c(c1=O)C1(CCCCC1)Cc1ccccc1-2	none
CCOC(=O)c1c(-c2ccccc2)oc2ccc(OCC(=O)NNC(=O)CCC(=O)O)cc12	FBA Mtb inh 122 (no result: Rv3671c inh)
CCc1ccc(/C=C2/SC(N3CCOCC3)=NC2=O)cc1	GDH-TPI inh 47.1
Cc1cnc2c(N)cc(C)c(C)c2c1	none (no result: Mtb bLac sens, UGM FP inh, RecA splice inh, Rv3671c inh)
CC1(NC(=O)CCc2nc3ccccc3c(=O)[nH]2)CCS(=O)(=O)C1 (stereo not given)	none
O=C(O)COc1ccccc1C(Nc1cccnc1)c1cc(Cl)c2cccnc2c1O (stereo not given)	RecA splice inh 41 (no result: Mtb bLac sens, UGM FP inh, Rv3671c inh)
CC(=O)Nc1nc(-c2ccccc2)cc(-c2ccco2)c1C#N	FBA Mtb inh active (no result: RecA splice inh)
COc1ccccc1OCC(=O)Nc1cc2c(cc1C(=O)O)OCCCO2	none (no result: RecA splice inh)
COc1ccc2c(C(=O)NCCCCO)c(-c3ccc(S(C)(=O)=O)cc3)sc2c1	FBA Mtb inh active (no result: RecA splice inh)
Cc1cc(C)c(NC(=O)C2CCCN(S(=O)(=O)c3c(C)noc3/C=C/N(C)C)C2)c(C)c1 (stereo not given)	GDH-TPI inh 34
Cn1c(/C=C/c2ccc(Br)cc2)c([N+](=O)[O-])c(=O)n(C)c1=O	none (no result: Mtb bLac sens)
CC1(C(=O)NS(=O)(=O)c2cccc(Cl)c2)CCN1C(=O)CC1CC1 (stereo not given)	none (no result: Mtb bLac sens, UGM FP inh, RecA splice inh, Rv3671c inh)
CCOc1ccc(Cl)cc1-c1cc(C(=O)NC2CCCCC2)[nH]n1	none (no result: Mtb bLac sens, UGM FP inh, RecA splice inh, Rv3671c inh)
Cc1cccc(N(CC(=O)NC2CCCCC2)C(=O)CCCC(=O)Nc2ccccn2)c1C	none (no result: RecA splice inh)
CN(C)CCNC(=O)c1ccc2nc([C@@H]3O[C@H](CO)[C@H](O)[C@H](O)[C@H]3O)[nH]c2c1	none (no result: Mtb bLac sens, UGM FP inh, RecA splice inh, Rv3671c inh)
O=C(NCCC1=CCCCC1)c1[nH]c(C(F)(F)F)nc1-c1ccccc1	none (no result: Mtb bLac sens, UGM FP inh, RecA splice inh, Rv3671c inh, GDH-TPI inh)
COc1cc(Cn2c3ccc(NC(=O)CCc4ccccc4)cc3c(=O)n2C)ccc1F	FBA Mtb inh 157 (no result: Mtb bLac sens, UGM FP inh, RecA splice inh, Rv3671c inh)
C=CCn1cc(C(=O)c2cc(Br)ccc2O)cc(C#N)c1=O	GDH-TPI inh 31.1
O=C(Nc1ccc(F)c(Cl)c1)Nc1nnc([C@H]2C[C@H](O)[C@@H](CO)O2)s1	none (no result: Mtb bLac sens, UGM FP inh, RecA splice inh, Rv3671c inh)
Cc1nc(NC(=O)c2oc3ccccc3c2C)sc1C(=O)N(C)C	GDH-TPI inh 32.4
O=C(C(=O)c1cc(Br)ccc1O)c1cc(Br)ccc1O	none (no result: Mtb bLac sens, UGM FP inh, RecA splice inh, Rv3671c inh)
CN(Cc1cnc2nc(N)nc(N)c2n1)c1ccc(C(=O)NC(CCC(=O)O)C(=O)O)cc1 (stereo not given)	FBA Mtb inh 73.6 (no result: Mtb bLac sens, UGM FP inh, RecA splice inh, Rv3671c inh)
CC1(C)Oc2ccc3ccc(=O)oc3c2C(N2CCCCC2)C1O (stereo not given)	none
COc1ccc(/C=C/C(=O)NC(=S)Nc2ccc(S(=O)(=O)Nc3cc(C)on3)cc2)cc1	GDH-TPI inh 35
Oc1c(Cl)cc(Cl)cc1Sc1cc(Cl)cc(Cl)c1O	RecA splice inh 73 (no result: GDH-TPI inh, FBA Mtb inh)
COC(=O)/C=C1\S/C(=N/NC(=O)c2ccccc2)NC1=O	none
CSc1nc(NCCCN(C)C)c2c3c(sc2n1)CN(C)CC3	none (no result: Rv3671c inh, GDH-TPI inh, FBA Mtb inh)
COc1ccc(OC)c(NC(=O)Nc2nnc(COCCO)s2)c1	none (no result: Mtb bLac sens, UGM FP inh, RecA splice inh, Rv3671c inh)
CCCC1C(C#N)=C(N)Oc2cc(C)n(C)c(=O)c21 (stereo not given)	FBA Mtb inh 114
Cc1cc(C)[n+](-c2ccc(F)cc2)c2[nH]c(=O)[nH]c(=O)c12	FBA Mtb inh active
O=C(Nc1nc2c(F)cccc2s1)c1ccco1	GDH-TPI inh 36
CN(C)C=Nc1ccc2nn(-c3ccccc3)nc2c1	FBA Mtb inh 176.6
O=C(CSc1ccc(Cl)cc1)OCC(=O)N1CCN(c2ccccc2)CC1	none (no result: Mtb bLac sens, UGM FP inh, RecA splice inh, Rv3671c inh)
CCCN(CCC)CCNC(=O)CCC(=O)Nc1ccc2nc(N3CCOCC3)cc(C)c2c1	FBA Mtb inh 127
Cc1ccc(Oc2ccccc2NC(=O)C2=COCCO2)cc1	none
C[C@@H]1CN([C@H](C)CO)C(=O)CCCn2cc(nn2)CO[C@H]1CN(C)C(=O)Nc1ccc(F)cc1	none (no result: Mtb bLac sens, UGM FP inh, RecA splice inh, Rv3671c inh)
CCOc1ccc(/C=N/NC(=O)c2cc3ccccc3cc2OC)cc1	none
CCC1=CC(c2ccccc2)n2ncnc2N1 (stereo not given)	FBA Mtb inh 35
CN/C=C1\C(=O)C(C)(C)Oc2ccc3ccc(=O)oc3c21	none
Oc1cccc(/C=N/Nc2ncnc3c2ncn3Cc2ccccc2)c1	GDH-TPI inh 37
CCOc1ccc(-n2nc3cc(C)c(N)cc3n2)cc1	FBA Mtb inh 164
O=C(NC1CCCC1)c1cc(=O)[nH]c2ccccc12	GDH-TPI inh 42.9
CC(=O)c1c(C)oc2c1C(=O)c1ccccc1C2=O	none
CCOC(=O)c1sc2nc(N3CCOCC3)c3c(c2c1N)CCC3	FBA Mtb inh 125
Cn1nc(-c2ccccc2)c2nc3ccccc3nc21	UGM FP inh 28
COc1nc(NCCO)nc(Nc2ccc([N+](=O)[O-])cc2)n1	GDH-TPI inh 31
c1ccc(-c2nc3ccccc3[nH]2)cc1	none
COc1ccc2c(C)c(C(=O)O)oc2c1	none
Cc1[nH]n(-c2ccccc2)c(=O)c1C(c1ccccc1[N+](=O)[O-])C(C#N)C#N (stereo not given)	RecA splice inh 64
CC(=O)c1ccc(NC(=O)CN2C(=O)NC3(CCc4ccccc43)C2=O)cc1 (stereo not given)	none (no result: RecA splice inh)
Cc1ccccc1-n1nnnc1Sc1nnnn1-c1ccccc1	none (no result: RecA splice inh)
Cc1nn(CCCC(=O)NCCCN2CCN(C)CC2)c(=O)c2c1sc1ccccc12	none
Cc1nc2ccccn2c1C(=O)N/N=C/c1cc(C)n(-c2ccc(Cl)cc2)c1C	GDH-TPI inh 36
O=[N+]([O-])c1ccc(Nc2nc(Cl)nc(NCCO)n2)cc1	none
C/C(=N\NC(=O)c1ccccc1O)c1c(O)n(C2CCCCC2)c(=O)[nH]c1=O	GDH-TPI inh 46
COc1ccc2sc(-c3ccc(SC)cc3)c(C#CCO)c2c1	none (no result: RecA splice inh)
CC1(C(=O)Nc2cccc(C#N)c2)CCN1C(=O)c1ccccc1CCc1ccccc1 (stereo not given)	none (no result: Mtb bLac sens, UGM FP inh, RecA splice inh, Rv3671c inh)
C/C(=N\Nc1ccc(C(F)(F)F)cn1)c1ccncc1	GDH-TPI inh 56
Cc1ccc(NC(=O)c2ccc(Br)o2)c([N+](=O)[O-])c1	none (no result: Mtb bLac sens, UGM FP inh, RecA splice inh, Rv3671c inh)
O=C(NCCc1nnc2ccc(SCC(=O)N3CCCC3)nn12)c1ccc(F)cc1	none
CCOC(=O)c1c(N)n(CCN2CCCCC2)c2nc3ccccc3nc12	FBA Mtb inh 163.6
Cc1c(/C=N/NC(=O)c2ccc(O)cc2)c2ccccn2c1C(=O)c1ccc(F)cc1	GDH-TPI inh 32
CCCCN1C(=O)N(c2ccccc2Cl)C(C)(O)CC1(C)C (stereo not given)	none
C=C(C)c1cccc(C(C)(C)NC(=O)N2CCCCC2CC)c1 (stereo not given)	FBA Mtb inh 180
